PubChem BioAssay (NCI)
Compounds without any hit were thinned out: in the full panel of roughly 79,000, 15% have a hit. Values without a mark were called inactive. The source made the active and inactive calls. No stated cut-off is given here; in the data, active means growth inhibition above about 70%; inactive means the rest.

Test: NCI Yeast Anticancer Drug Screen. Data for the bub3 strain (AID 167)
Settings: S. cerevisiae bub3 mutant strain, at 50.0 µM, active compounds read high
In short: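 Readout: yeast growth inhibition, expressed relative to vehicle-only wells. The test organism is a mutant strain from a panel with lesions in DNA repair or checkpoint genes.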

Compound | growth inhibition
Cc1cc(O)c(C(=O)/C=C/c2cccnc2)c(=O)[nH]1 | 78.8% (active)
Oc1ccccc1C(=NNc1ccccc1)c1ccccc1O | 95.8% (active)
Cn1c(=S)c2[nH]c(SCCN3CCCCC3)nc2n(C)c1=O | 97.8% (active)
Cc1cc(=O)n(-c2cc3cccccc-3n2)[nH]1 | 86.2% (active)
CC(=O)OCC1OC(n2c(O)c(N=NC(N)=S)c3ccc([N+](=O)[O-])cc32)C(OC(C)=O)C1OC(C)=O (centres undefined) | 53.3%
COC(=O)NNc1c([N+](=O)[O-])cnn(-c2ccccc2)c1=O | 0.9%
CC(=O)N(C1=C(Cl)C(=O)c2ccccc2C1=O)c1ccc(F)cc1 | 97.4% (active)
COC(=O)CC1c2cc(OC)c3cccc(OC)c3c2CCC1(C)C(=O)OC (centres undefined) | 77.2% (active)
CC[n+]1c(/C=C/c2ccc(N(C)C)cc2)ccc2ccccc21 | 98.8% (active)
COc1ccc(SC2=C(N(C)C)C(=O)c3ccccc3C2=O)cc1 | 60%
C1=C(c2ccccc2)C(=Nc2ccccc2)SC1=Nc1ccccc1 | 99% (active)
Cc1c(O)c(Br)c(Br)c(Br)c1Br | 93% (active)
CC1(C)OC(C(COC(=O)c2ccc([N+](=O)[O-])cc2)OS(=O)(=O)c2ccc([N+](=O)[O-])cc2)C(C(SCc2ccccc2)SCc2ccccc2)O1 (centres undefined) | 15.3%
Cc1cccc(Cc2ccc(Cl)cc2)c1O | 99.2% (active)
C=C(CN(C)C)C(=O)c1ccccc1[N+](=O)[O-] | 71.7% (active)
CCCCN(CCCC)CC(O)c1cc(-c2ccc(Cl)cc2)nc2c(C)cccc12 (centres undefined) | 89.8% (active)
O=C(Nc1ccc(Cl)cc1)NS(=O)(=O)c1c(-c2ccccc2)oc2ccccc2c1=O | 95.3% (active)
Cc1cc(CN(Cc2ccccc2)Cc2nc3ccccc3[nH]2)c(O)c(CN(Cc2nc3ccccc3[nH]2)Cc2nc3ccccc3[nH]2)c1 | 27.9%
COC1=CC2=CCC3C(CCC4(C)C(C(C)=O)CCC34)C2(C)CC1 (centres undefined) | 47.6%
OC(C1CCCCN1)C1CC(c2ccccc2)Nc2c(Cl)cc(Cl)cc21 (centres undefined) | 49.5%

Compound | growth inhibition
CN(C)C1=C(Cl)C(=O)c2ccccc2C1=O | 82% (active)
CCCCCNC(=O)C1C(=O)N(CCCCC)C(=O)/C1=N\N (centres undefined) | 30.8%
O=C(Nc1ccc(Cl)cc1)OCCOCCOC(=O)Nc1ccc(Cl)cc1 | 98.7% (active)
CCCC(CC)c1c(O)c(O)c(C(CC)CCC)c(C(CC)CCC)c1C(CC)CCC (centres undefined) | 97.2% (active)
Cc1ccc(NC(=S)SCc2ccc3c(c2)OCO3)cc1Cl | 99.2% (active)
CN(C)CCCNc1ccc(O)c2c1C(=O)c1ccccc1C2=O | 89.7% (active)
CC1=C(C(=O)Nc2ccc(Cl)c(Cl)c2)C(c2ccco2)C(C(=O)Nc2ccc(Cl)c(Cl)c2)=C(C)N1 | 89% (active)
Cc1ccccc1NC(=O)CSC(N)=O | 87.3% (active)
Cc1[nH]c2ccccc2c1C(C)CC(O)c1ccccc1 (centres undefined) | 88.7% (active)
Cn1c(=O)ccc2cc(C(=O)c3ccccc3)ccc21 | 16.8%
c1ccc2c(c1)N=c1ccccc1=P21c2ccccc2Nc2ccccc21 | 89.8% (active)
Nc1[nH]cnc(=S)c1NC=O | 42.3%
COC(=O)CCC(=O)c1ccc2c(c1)CC1(Cc3ccccc3C1)C2 | 41.4%
CCC[CH2][Sn]([CH2]CCC)([O]C(=O)c1cc(F)cc(F)c1)[O][Sn]([CH2]CCC)([CH2]CCC)[O]C(=O)c1cc(F)cc(F)c1 | 89% (active)
CCOC(=O)CSC(=S)Nc1ccc(Cl)cc1 | 50.5%
CC1(C)CC(=O)C(C(c2ccc3c(c2)OCO3)N2CCOCC2)C(=O)C1 (centres undefined) | 98.8% (active)
COC(=O)c1c(C)cccc1C(=O)c1c(C)cc(C)cc1C | 88.2% (active)
C=C1C(=O)OC2CC3(C)CC(O)C(O)C(=C)C3CC12 (centres undefined) | 93% (active)
CCOC(=O)C1=C(N)N(S(=O)(=O)c2ccc(C)cc2)CCC(C(=O)OC)=C1 | 26.2%
